We go through six compounds from PubChem BioAssay (EPA / NIEHS).

As a reminder, the AC50 is the concentration giving half of the maximal activity seen.

The target of experiment [1] is Estrogen receptor (Homo sapiens) (UniProt P03372). As to the kind of experiment: OT_ERa_GFPERaERE_0120: Odyssey Thera (OT) 2-hour HeLa Transcription Induction Assay for Estrogen Receptor (AID 2283382; active means hit-call score of the fitted dose curve at least 0.9, where 1 is the maximum). The gist of the method:
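Measures ESR1 pathway reporter gain-of-signal in HeLa cells after a 2-hour treatment, detected as fluorescent protein induction by microscopy, DMSO as baseline.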

The target in experiment [2] is Peroxisome proliferator-activated receptor gamma (Homo sapiens) (UniProt P37231). The experiment is described as follows: OT_PPARg_PPARgSRC1_0480: Odyssey Thera (OT) 8-hour Protein-Complementation Assay for Peroxisome Proliferator-activated Receptor Gamma / SRC-1 Co-activator (AID 2283387; active means hit-call score of the fitted dose curve at least 0.9, where 1 is the maximum;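 further: nuclear to cytoplasmic split Venus YFP fluorescence ratio reporting PPARg SRC-1 interaction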). The gist of the method: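 HEK293T transiently transfected with PPARg and SRC-1 fused to Venus YFP fragments, compounds 8 h at 37C. Fixed, Draq5-stained cells imaged; nuclear/cytoplasmic 488 nm fluorescence ratio over at least 350 cells per image; gain fitted versus DMSO.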
Sequence of Peroxisome proliferator-activated receptor gamma (Homo sapiens) (P37231 whole entry, looked up, the tested form may be a part): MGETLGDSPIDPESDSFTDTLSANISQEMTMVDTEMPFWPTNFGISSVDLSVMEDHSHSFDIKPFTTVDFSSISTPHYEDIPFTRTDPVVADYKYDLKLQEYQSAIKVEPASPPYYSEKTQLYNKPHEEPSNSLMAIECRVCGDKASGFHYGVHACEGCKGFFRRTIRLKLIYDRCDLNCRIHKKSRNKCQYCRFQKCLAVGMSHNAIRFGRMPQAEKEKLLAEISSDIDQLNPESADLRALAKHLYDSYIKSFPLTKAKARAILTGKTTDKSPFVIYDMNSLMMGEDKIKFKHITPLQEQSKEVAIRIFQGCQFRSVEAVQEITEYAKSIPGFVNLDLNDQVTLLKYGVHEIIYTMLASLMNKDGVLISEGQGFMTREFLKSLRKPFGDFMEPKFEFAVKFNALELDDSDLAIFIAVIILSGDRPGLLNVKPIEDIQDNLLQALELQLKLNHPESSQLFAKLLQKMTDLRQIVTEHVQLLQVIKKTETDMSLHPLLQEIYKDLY

The target is the same in experiment [3]. The experiment is described as follows: OT_PPARg_PPARgSRC1_1440: Odyssey Thera (OT) 24-hour Protein-Complementation Assay for Peroxisome Proliferator-activated Receptor Gamma/ SRC-1 Co-activator (AID 2283388; active means hit-call score of the fitted dose curve at least 0.9, where 1 is the maximum). The gist of the method: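 Protein-fragment complementation between PPARg and coactivator SRC-1 was measured by fluorescence imaging in transiently transfected HEK293T cells after 24 h treatment. Signal was quantified as N/C ratio in the 488 nm channel, with DMSO as negative control.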

Experiment [4] in a line: CEETOX_H295R_11DCORT: CeeTox H295R High-throughput Steroidogenesis Assay for 11-Deoxycortisol (11DCORT) (AID 2283432).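 On AC50: 11-deoxycortisol secreted into the medium measured by LC-MS/MS.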 As to conditions: actives raise or lower the signal. In short, it runs like this:
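H295R cells prestimulated 48 h with 10 uM forskolin, then exposed 48 h to chemical in 0.1% DMSO. 11-Deoxycortisol in medium quantified by HPLC-MS/MS after MTBE extraction; bidirectional fit versus DMSO. MTT viability read in same wells.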

A short description of experiment [5]: CEETOX_H295R_OHPREG: CeeTox H295R High-throughput Steroidogenesis Assay for OH-Pregnenolone (OHPREG) (AID 2283434). As to conditions: actives raise or lower the signal. In short, it runs like this:
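Human adrenal H295R cells were prestimulated 48 h with 10 uM forskolin, then exposed 48 h to chemical in 0.1% DMSO. Medium 17alpha-hydroxypregnenolone was quantified by HPLC-MS/MS after MTBE extraction; bidirectional fitting versus DMSO baseline.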

The nature of experiment [6]: CEETOX_H295R_OHPROG: CeeTox H295R High-throughput Steroidogenesis Assay for OH-Progesterone (OHPROG) (AID 2283435). As to conditions: actives raise or lower the signal. In short, it runs like this:
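Secreted 17alpha-hydroxyprogesterone is read by tandem MS from media of forskolin-primed H295R cells dosed with chemical for 48 h. Activity is fitted in both directions against DMSO baseline; cytotoxic concentrations are re-tested diluted.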

Experiment [7] can be described thus: CEETOX_H295R_CORTIC: CeeTox H295R High-throughput Steroidogenesis Assay for Corticosterone (CORTIC) (AID 2283437).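 Further: corticosterone secreted into medium quantified by mass spectrometry.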 As to conditions: actives raise or lower the signal. In short, it runs like this:
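H295R cells were prestimulated 48 h with 10 uM forskolin, then exposed 48 h to test chemical in 0.1% DMSO. Medium corticosterone was MTBE-extracted and quantified by HPLC-MS/MS; bidirectional fit versus DMSO baseline.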

A short description of experiment [8]: CEETOX_H295R_CORTISOL: CeeTox H295R High-throughput Steroidogenesis Assay for Cortisol (AID 2283438).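 Further: cortisol secreted into medium quantified by LC-MS/MS.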 As to conditions: actives raise or lower the signal. The gist of the method: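 Human adrenocortical H295R cells (passage ≤10) received test chemicals for 48 h after forskolin priming. Secreted cortisol was measured by LC-MS/MS.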
Experiment [9] is described as follows: CEETOX_H295R_DOC: CeeTox H295R High-throughput Steroidogenesis Assay for DOC (AID 2283439). As to conditions: actives raise or lower the signal. The gist of the method:
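Secreted DOC was quantified from H295R media by HPLC-MS/MS after 48 h chemical exposure following 48 h forskolin (10 uM) prestimulation. Values were fitted in both directions relative to DMSO, the negative control and baseline.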

Experiment [10] is described as follows: CEETOX_H295R_ESTRADIOL: CeeTox H295R High-throughput Steroidogenesis Assay for Estradiol (AID 2283440).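 Further: estradiol secreted into medium quantified by LC-MS/MS after dansyl derivatisation.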 The settings on record: actives raise or lower the signal. The gist of the method:
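Estradiol secreted into the medium was measured by tandem mass spectrometry after liquid-liquid extraction and dansylation. Human H295R cells had been forskolin-primed (10 uM, 48 h) before a 48 h chemical exposure with 0.1% DMSO.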

A short description of experiment [11]: CEETOX_H295R_ESTRONE: CeeTox H295R High-throughput Steroidogenesis Assay for Estrone (AID 2283441).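 Further: estrone secreted into medium measured by LC-MS/MS after dansyl derivatization.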 As to conditions: actives raise or lower the signal. In short, it runs like this: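 H295R cells; 48 h forskolin (10 uM) prestimulation; 48 h compound exposure, 0.1% DMSO final. Medium estrone: MTBE extraction, dansyl derivatization, HPLC-MS/MS. Bidirectional fit vs DMSO.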

A short description of experiment [12]: CEETOX_H295R_PROG: CeeTox H295R High-throughput Steroidogenesis Assay for Progesterone (PROG) (AID 2283442). The settings on record: actives raise or lower the signal. The gist of the method:
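Steps: seed H295R cells and let them adhere overnight; prime 48 h with 10 uM forskolin; dose with compound in DMSO at 0.1% final for 48 h; extract medium steroids with MTBE; measure progesterone by LC-MS/MS. MTT viability was run in the same wells.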

Read-out in experiment [13]: Tumor necrosis factor receptor superfamily member 6 (Homo sapiens) (UniProt P25445)
As to the kind of experiment: LTEA_HepaRG_FAS: Life Technologies and Expression Analysis (LTEA) Assay for Fas cell surface death receptor (FAS) using HepaRG (AID 2283447). The settings on record: mRNA level, 48 h; actives raise or lower the signal. The gist of the method:
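Differentiated human HepaRG cells, pre-cultured 48 h, were exposed in duplicate for 48 h to 8-point half-log concentrations (top 100 uM, 0.5% DMSO) in serum-free induction medium; FAS mRNA measured by qRT-PCR, normalized to ACTB/GAPDH/POLR2A, bidirectional fit versus DMSO.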

Read-out in experiment [14]: Fatty acid synthase (Homo sapiens) (UniProt P49327)
As to the kind of experiment: LTEA_HepaRG_FASN: Life Technologies and Expression Analysis (LTEA) Assay for Fatty Acid Synthase (FASN) using HepaRG (AID 2283448). The settings on record: mRNA level, 48 h; actives raise or lower the signal. The gist of the method: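 Transcript-level assay: HepaRG liver cells are treated for 48 h across an eight-point range topping at 100 uM, and FASN mRNA, normalized to three housekeeping genes, is compared with DMSO controls in both directions.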

Read-out in experiment [15]: Cyclin D2 (CCND2), CCND2 (gene 894)
As to the kind of experiment: LTEA_HepaRG_CCND2: Life Technologies and Expression Analysis (LTEA) Assay for Cyclin D2 (CCND2) using HepaRG (AID 2283449).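 Further: CCND2 transcript measured by TaqMan qRT-PCR and normalised to three housekeeping genes.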 The settings on record: mRNA level, 48 h; actives raise or lower the signal. The gist of the method: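 Differentiated human HepaRG cells were exposed for 48 h in serum-free induction medium to eight half-log concentrations topping at 100 uM (0.5% DMSO vehicle). CCND2 mRNA was quantified by TaqMan qRT-PCR, normalised to ACTB, GAPDH and POLR2A, and fitted bidirectionally against DMSO.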

Read-out in experiment [16]: Cyclin Dependent Kinase Inhibitor 1A (CDKN1A), CDKN1A (gene 1026)
The experiment is described as follows: LTEA_HepaRG_CDKN1A: Life Technologies and Expression Analysis (LTEA) Assay for Cyclin Dependent Kinase Inhibitor 1A (CDKN1A) using HepaRG (AID 2283450). The settings on record: mRNA level, 48 h; actives raise or lower the signal. In short, it runs like this:
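Read-out is CDKN1A mRNA by TaqMan qRT-PCR, normalized to three housekeeping genes and fitted in both directions against the DMSO baseline. Human HepaRG cells were treated 48 h with test chemicals up to 100 uM in half-log steps, 0.5% DMSO.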

Read-out in experiment [17]: Cyclin D1 (CCND1), CCND1 (gene 595)
The experiment is described as follows: LTEA_HepaRG_CCND1: Life Technologies and Expression Analysis (LTEA) Assay for Cyclin D1 (CCND1) using HepaRG (AID 2283451).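 On AC50: TaqMan qRT-PCR transcript level normalised to ACTB GAPDH and POLR2A housekeeping genes.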 The settings on record: mRNA level, 48 h; actives raise or lower the signal. In short, it runs like this:
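HepaRG plated 48 h, medium switched to serum-free induction medium, chemicals added in duplicate (top 100 uM, half-log steps, 0.5% DMSO) for 48 h, cells lysed, RNA measured by TaqMan qRT-PCR.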

Experiment [18] in a line: CEETOX_H295R_ANDR: CeeTox H295R High-throughput Steroidogenesis Assay for Androstenedione (ANDR) (AID 2283436). As to conditions: actives raise or lower the signal. The gist of the method:
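H295R human adrenal cells (passages ≤10) were exposed to test chemicals for 48 h; androstenedione in medium was MTBE-extracted and quantified by HPLC-MS/MS against a 7-point standard curve. Bidirectional fitting used DMSO as baseline.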

The structures appear in SMILES notation. Several values for one entry are separate records, joined by “and”; a condition that tells them apart may be missing. Equal entries are not always repeated. Inconclusive results are not listed. The source holds several records for some structures; these can differ, active in one and inactive in another. Activity calls are given as the source filed them. How the source made its calls, unless noted: active means hit-call score of the fitted dose curve at least 0.9, where 1 is the maximum; inactive means score below 0.9.

Sequence of Fatty acid synthase (Homo sapiens) (P49327 whole entry, looked up): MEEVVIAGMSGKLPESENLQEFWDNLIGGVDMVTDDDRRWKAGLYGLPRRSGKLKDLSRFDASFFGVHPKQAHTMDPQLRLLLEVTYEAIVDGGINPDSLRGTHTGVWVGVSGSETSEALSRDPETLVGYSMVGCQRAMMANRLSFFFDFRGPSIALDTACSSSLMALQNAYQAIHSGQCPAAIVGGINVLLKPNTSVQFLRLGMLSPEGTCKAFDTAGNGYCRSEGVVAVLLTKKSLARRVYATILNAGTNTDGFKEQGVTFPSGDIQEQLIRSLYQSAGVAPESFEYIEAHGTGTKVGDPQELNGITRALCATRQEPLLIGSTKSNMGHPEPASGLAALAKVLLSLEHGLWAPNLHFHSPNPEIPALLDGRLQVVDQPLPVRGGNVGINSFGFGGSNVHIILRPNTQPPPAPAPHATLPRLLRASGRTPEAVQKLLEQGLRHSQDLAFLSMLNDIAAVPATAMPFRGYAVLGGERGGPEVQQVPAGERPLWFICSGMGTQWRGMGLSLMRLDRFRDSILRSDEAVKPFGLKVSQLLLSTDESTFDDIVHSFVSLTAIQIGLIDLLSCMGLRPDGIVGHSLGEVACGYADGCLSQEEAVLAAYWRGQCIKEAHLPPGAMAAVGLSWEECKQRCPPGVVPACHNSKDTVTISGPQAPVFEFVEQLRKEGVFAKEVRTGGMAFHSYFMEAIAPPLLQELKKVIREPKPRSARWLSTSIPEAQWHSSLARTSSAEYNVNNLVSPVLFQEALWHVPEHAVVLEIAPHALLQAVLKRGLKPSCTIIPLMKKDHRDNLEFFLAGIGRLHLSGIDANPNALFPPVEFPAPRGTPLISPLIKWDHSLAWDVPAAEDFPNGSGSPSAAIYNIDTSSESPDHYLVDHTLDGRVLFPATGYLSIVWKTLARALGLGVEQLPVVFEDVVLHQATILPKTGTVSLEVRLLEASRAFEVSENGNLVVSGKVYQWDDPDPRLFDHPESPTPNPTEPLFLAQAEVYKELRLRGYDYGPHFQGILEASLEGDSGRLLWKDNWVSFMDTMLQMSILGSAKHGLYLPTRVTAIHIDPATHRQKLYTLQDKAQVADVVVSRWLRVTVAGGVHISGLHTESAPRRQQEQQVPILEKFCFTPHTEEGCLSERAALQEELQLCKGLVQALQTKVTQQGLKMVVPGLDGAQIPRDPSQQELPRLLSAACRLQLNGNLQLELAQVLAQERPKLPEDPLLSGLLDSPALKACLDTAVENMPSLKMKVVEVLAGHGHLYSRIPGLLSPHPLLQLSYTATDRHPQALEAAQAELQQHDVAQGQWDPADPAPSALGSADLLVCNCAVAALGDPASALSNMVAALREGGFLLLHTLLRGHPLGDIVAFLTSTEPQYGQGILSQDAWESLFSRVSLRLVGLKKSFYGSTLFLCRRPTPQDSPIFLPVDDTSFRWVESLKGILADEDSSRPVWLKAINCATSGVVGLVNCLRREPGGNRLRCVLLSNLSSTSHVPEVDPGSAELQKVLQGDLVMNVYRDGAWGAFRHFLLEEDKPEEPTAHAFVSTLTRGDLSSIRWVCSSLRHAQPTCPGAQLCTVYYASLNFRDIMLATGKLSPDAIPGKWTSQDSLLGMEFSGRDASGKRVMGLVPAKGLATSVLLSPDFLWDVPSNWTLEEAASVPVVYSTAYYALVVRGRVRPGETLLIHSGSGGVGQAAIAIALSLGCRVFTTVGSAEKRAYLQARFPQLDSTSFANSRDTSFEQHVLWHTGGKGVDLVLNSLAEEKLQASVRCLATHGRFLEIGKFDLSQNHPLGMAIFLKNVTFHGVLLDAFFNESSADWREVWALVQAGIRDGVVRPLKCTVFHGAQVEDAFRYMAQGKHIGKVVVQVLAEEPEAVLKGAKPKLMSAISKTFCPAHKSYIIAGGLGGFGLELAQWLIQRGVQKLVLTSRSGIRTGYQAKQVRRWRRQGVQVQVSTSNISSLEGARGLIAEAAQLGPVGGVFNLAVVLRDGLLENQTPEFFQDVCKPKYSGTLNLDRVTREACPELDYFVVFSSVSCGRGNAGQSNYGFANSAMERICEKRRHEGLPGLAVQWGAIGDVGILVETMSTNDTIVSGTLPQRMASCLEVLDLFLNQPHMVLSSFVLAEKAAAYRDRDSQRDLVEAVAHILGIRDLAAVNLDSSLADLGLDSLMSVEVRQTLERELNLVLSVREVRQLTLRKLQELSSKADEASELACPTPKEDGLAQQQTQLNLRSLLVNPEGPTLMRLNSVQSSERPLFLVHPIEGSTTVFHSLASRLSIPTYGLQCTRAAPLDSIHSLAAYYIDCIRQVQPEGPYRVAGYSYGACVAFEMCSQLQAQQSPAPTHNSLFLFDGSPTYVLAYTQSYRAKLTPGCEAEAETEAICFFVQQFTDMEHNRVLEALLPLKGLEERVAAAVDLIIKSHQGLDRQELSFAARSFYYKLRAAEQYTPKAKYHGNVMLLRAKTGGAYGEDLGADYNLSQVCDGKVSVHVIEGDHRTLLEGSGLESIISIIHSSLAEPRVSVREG
Sequence of Estrogen receptor (Homo sapiens) (P03372 whole entry, looked up): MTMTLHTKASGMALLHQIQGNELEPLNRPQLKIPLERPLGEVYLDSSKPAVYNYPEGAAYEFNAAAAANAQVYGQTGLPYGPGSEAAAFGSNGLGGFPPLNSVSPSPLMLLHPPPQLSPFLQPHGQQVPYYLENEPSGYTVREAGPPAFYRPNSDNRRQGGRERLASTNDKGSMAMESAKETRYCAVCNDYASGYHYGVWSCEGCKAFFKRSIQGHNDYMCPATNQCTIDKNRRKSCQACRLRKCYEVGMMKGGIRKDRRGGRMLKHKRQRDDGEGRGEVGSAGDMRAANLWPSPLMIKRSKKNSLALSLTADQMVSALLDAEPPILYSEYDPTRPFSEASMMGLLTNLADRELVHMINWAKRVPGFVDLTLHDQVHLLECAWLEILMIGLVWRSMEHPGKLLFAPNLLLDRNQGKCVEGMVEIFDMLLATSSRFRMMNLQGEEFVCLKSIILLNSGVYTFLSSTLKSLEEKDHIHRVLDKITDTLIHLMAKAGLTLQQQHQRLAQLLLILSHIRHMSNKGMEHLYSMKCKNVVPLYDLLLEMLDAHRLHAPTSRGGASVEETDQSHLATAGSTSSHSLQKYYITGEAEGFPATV

`CC(C)(C)C(O)/C(=C\c1ccc(Cl)cc1Cl)n1cncn1` (stereo not drawn): the AC50 in experiment [1] is 93.6 µM (active); in experiment [14], 80.6 µM (active); in experiment [16], 27.5 µM (active); in experiment [17] it was 82.5 µM (active). Also, the compound was called inactive in experiment [2], in experiment [3], in experiment [4], in [5], in experiment [6] and in [7]. Further, the outcome in [8], in experiment [9], in experiment [10], in experiment [11], in [12] and in [13] was inactive. Also, the call in experiment [15] was inactive.

In the case of `COP(=O)(OC)OC=C(Cl)Cl`, the compound was classed as inactive in experiment [1], in experiment [2], in experiment [3], in experiment [13], in experiment [14] and in [15]. Moreover, the outcome in experiment [16] and in experiment [17] was inactive.

On to `O=S(=O)(O)C(F)(F)C(F)(F)C(F)(F)C(F)(F)C(F)(F)C(F)(F)C(F)(F)C(F)(F)F`, for which the result in experiment [2], in experiment [3], in experiment [13], in [15], in experiment [16] and in experiment [17] was inactive. Besides, the AC50 was 81.5 µM (active) and 71.8 µM (active) and 73.8 µM (active) in [14]; 18.5 µM (active) and 22.3 µM (active) and 12.3 µM (active) in experiment [17].

On to `Oc1ccc(Cl)cc1Cc1ccccc1`, for which the compound was called inactive in [2], in experiment [3], in experiment [5], in experiment [7], in experiment [8] and in experiment [12]. Further, the compound was classed as inactive in experiment [13], in [15], in experiment [16] and in experiment [17]. In addition, the AC50 in experiment [4] was 77.7 µM (active); in [18], 78 µM (active); in experiment [9] it was 39.9 µM (active); in experiment [14] it was 87.9 µM (active) and 74.3 µM (active) and 81.6 µM (active); in [17], 50.5 µM (active).

On to `CC[C@H](C)[C@H]1O[C@]2(C=C[C@@H]1C)C[C@@H]1C[C@@H](C/C=C(\C)[C@@H](O[C@H]3C[C@H](OC)[C@@H](O[C@H]4C[C@H](OC)[C@@H](O)[C@H](C)O4)[C@H](C)O3)[C@@H](C)/C=C/C=C3\CO[C@@H]4[C@H](O)C(C)=C[C@@H](C(=O)O1)[C@]34O)O2` (tested in a mixture with another compound), for which the outcome in experiment [1], in [2], in experiment [3], in experiment [4], in experiment [5] and in [6] was inactive. Moreover, the outcome in experiment [7], in [8], in [9], in [12] and in experiment [17] was inactive. Moreover, the AC50 in experiment [14] was 11.4 µM (active); in experiment [16], 7.59 µM (active).

Consider `CC1(C)C(C=C(Cl)Cl)C1C(=O)OC(C#N)c1ccc(F)c(Oc2ccccc2)c1` (stereo not drawn), for which the compound was called inactive in experiment [1], in experiment [2], in experiment [3], in experiment [4], in [5] and in experiment [6]. Further, the result in experiment [7], in [8], in experiment [9], in experiment [10], in experiment [11] and in experiment [12] was inactive. Further, the outcome in experiment [13], in experiment [14], in experiment [15], in [16] and in experiment [17] was inactive.
